# Screening results as filed in PubChem.
# DT40 TDP1 CPT: DT40-hTDP1 cell growth loss with CPT; Potency, µM (top dose mostly 46.2 µM), without a hit: top-dose activity change, negative = growth inhibition, actives largely listed as inhibitors; chicken DT40 Tdp1-/-;hTDP1 cells + 20 nM CPT, ATP luminescence, 48 h; 420,000 compounds, 12% hits; note: potency is the fitted concentration of half-maximal effect; nearly all actives have a fitted effect of over 55% in size
#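 Chicken DT40 Tdp1-/- cells stably complemented with human TDP1 were seeded at 400 cells/well in medium containing 20 nM camptothecin, exposed to pin-transferred compounds, and grown at 37 °C for at least 48 hr. Viability was read as ATP luminescence.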
# IL-1B inflam inh: inflammasome signaling inhibition, IL-1 beta readout; THP-1 LPS/ATP IL-1B secretion, AlphaLISA, 16 h; stronger effect = lower value; 360,000 compounds, 4.7% hits; activity change, % at 57.5 µM; in the data active = activity change below about -50%; inconclusive = mostly about -30% to -49%
#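 Secreted IL-1B measured by AlphaLISA bead assay after 16 h compound exposure of THP-1 cells; compounds (final up to 57.5 uM) added 1 h before LPS (250 ng/mL) and ATP (1.25 mM) stimulation; lower signal means less secretion.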
# HT1080 IDH1KD tx: kills HT-1080 cells with IDH1 knockdown; HT-1080 IDH1 knockdown viability, ATP luminescence, 48 h; 360,000 compounds, 2% hits; Potency, µM (highest dose often 46.1 µM), for the others: top-dose activity, negative = toxicity, hits mostly cytotoxic;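 note: potency is the fitted concentration of half-maximal effect; 0% = DMSO wells and -100% = cell-free medium wells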
#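 Knockdown cells (IDH1KD HT-1080) received compounds 2 h after plating at 750 cells/well and were kept 48 h at 37 °C in 5% FBS RPMI. A CellTiter-Glo luminescence read gave % activity for curve fitting.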
# TDP1 cell noCPT: qHTS for Inhibitors of human tyrosyl-DNA phosphodiesterase 1 (TDP1): qHTS in cells in absence of CPT; 420,000 compounds, 15% hits; Potency, µM (highest dose often 46.2 µM), for inactives: at the highest dose activity change, negative = growth inhibition, usual class: inhibitors; DT40 Tdp1-/- hTDP1 cells, no CPT, ATP luminescence, 48 h; AID 686978, 2013; note: potency is the fitted concentration of half-maximal effect; nearly all actives have a fitted effect of over 55% in size
#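 Chicken DT40 Tdp1-/- cells stably complemented with human TDP1 were seeded at 400 cells/well with DMSO in place of 20 nM camptothecin. After compound pinning, cells grew at least 48 hr at 37 °C; viability read by CellTiter-Glo luminescence.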
# HT1080NT lethal: kills 2HG-producing HT-1080-NT fibrosarcoma cells | HT-1080-NT fibrosarcoma viability, CellTiter-Glo ATP luminescence, 48 h | Potency, µM (series often up to 46.1 µM), inactives show at the highest dose activity, negative = less viability, most hits filed as cytotoxic | 360,000 compounds, 1.6% hits;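 note: NT is the 2HG producing partner of a matched IDH1 knockdown line; potency is the fitted concentration of half-maximal effect; 0% = DMSO-treated cells and -100% = media-only wells without cells; nearly all actives have a fitted effect of over 55% in size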
#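 Fibrosarcoma NT cells, 750 per well in 5% FBS RPMI, were exposed to compound for 48 hours. Viability: CellTiter-Glo luminescence.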
# * = called active by the depositor; i = inactive; ? = inconclusive; nt = no result given; [ ] = another dose, or the depositor's remark. The list is not random: actives were taken first. Their share in the collection is about 19%. Unless noted, calls come from the whole dose curve; as a rule, active = well fitted curve in the direction sought with a large enough effect; inconclusive = small, poorly fitted or top-dose-only effect, or another doubt; inactive = no such curve, though single readings can be large; an effect the other way counts as inactive or inconclusive. Unless noted, % is set by controls: 0 for no effect and ±100 for the full control effect.
SMILES,DT40 TDP1 CPT,IL-1B inflam inh,HT1080 IDH1KD tx,TDP1 cell noCPT,HT1080NT lethal
CCn1c(=O)cc(OCC(=O)N2CCCCCC2)c2ccccc21,-5%,-2,-10%,18%,-2%
c1cnc2ccc(-n3ccnc3)cc2c1,?,-11,10%,?,12%
COC(=O)C[C@H]1CC[C@H](NC(=O)Nc2ccccc2F)[C@@H](CO)O1,23µM*,-8,15%,23µM*,15%
CC(C)Cn1c2c(c(=O)[nH]c1=O)C(C(F)(F)F)(C(F)(F)F)N=C(CCC1CCCCC1)N2,6.5µM*,-6,?,4.1µM*,?
CCc1ccc(-c2nn(CC(=O)NC3CCCCC3)c3c2cnc2ccc(F)cc23)cc1,-12%,nt,nt,11%,nt
O=C(CN1C(=O)NC2NC(=O)NC21)NC1CCCCC1 (stereo not drawn),-5%,-4,12%,24%,4%
O=C(NCC(c1ccc2c(c1)OCO2)N1CCOCC1)c1ccccc1F (stereo not drawn),?,nt,nt,-29%,nt
CCSc1nc(NCCN(C)C)c2c3c(sc2n1)COC(C)(CC)C3 (stereo not drawn),21µM*,?,-20%,?,-22%
N#C/C(=C\C=C\c1ccccc1[N+](=O)[O-])C(=O)NCc1ccccc1,4.6µM*,-102*,?,6.5µM*,-24%
CCCCN(C)CCNC(=O)c1c(C)oc2ncnc(N3CCOCC3)c12,17%,nt,nt,6%,nt
Cc1cccc(NC(=O)C2CCN(S(=O)(=O)c3ccc4c(c3)C(C)(C)C(=O)N4C)CC2)c1C,?,-7,1%,?,-1%
COC(=O)C[C@@H]1CC[C@H](NC(=O)Nc2cccc(F)c2)[C@@H](CO)O1,4%,6,17%,6%,20%
COc1ccc(/C=C/C(=O)Nc2nonc2NC(C)=O)cc1,-4%,28,14%,-28%,7%
Cc1ccccc1NC(=S)NCc1ccc2c(c1)cc(C)n2C,2.9µM*,33,?,3.3µM*,15µM*
COc1ccc(CN2CCc3c(c(=O)n4ncc(C(=O)N5CCN(c6ccc(F)cc6)CC5)c4n3C)C2)cc1,2.3µM*,nt,nt,1.8µM*,nt
CCOC(=O)c1cc2sccc2n1CC(=O)N1CCCc2ccccc21,?,-50*,0%,?,0%
O=C(Nc1ccc2c(c1)oc1ccc(S(=O)(=O)N3CCCC3)cc12)C1CC1,?,-57*,2%[9.24 µM],?,?
c1ccc2cc(CCO[C@H]3CCCCO3)ncc2c1,-21%,10,-2%,-14%,-1%
COC(=O)c1scc(S(=O)(=O)C(C)C)c1N/N=C(\C#N)C(=O)c1ccc(Cl)cc1,?,-8,?,23µM*,?
CCn1c(=N)c(C(=O)NC)cc2c(=O)n3cccc(C)c3nc21,?,-21,-1%,16µM*,-23%
CCn1cc(/C=C/c2cc[n+](C)cc2)c2ccccc21,0.33µM*,-8,?,1µM*,?
CN(C)/C=N/C(=S)Nc1ccc(Br)cc1F,-3%,-4,-4%,?,-4%
O=C(Nc1cccc2ccccc12)N1CCOCC1,0%,0,-5%,-7%,7%
COc1ccc(NC(=O)CSc2nccn2C)c([N+](=O)[O-])c1,14%,-13,14%,-7%,15%
CCN(CC)C(=O)Cn1c(=O)n(Cc2ccc(F)cc2)c(=O)c2sccc21,9.2µM*,4,-6%,?,-11%
SMILES,DT40 TDP1 CPT,IL-1B inflam inh,HT1080 IDH1KD tx,TDP1 cell noCPT,HT1080NT lethal
O=C(N/N=C/c1ccc[nH]1)c1cccc([N+](=O)[O-])c1,12%,-8,8%,3%,18%
Cc1ccc2cc3cc(C(=O)NCCCN4CCCC4)oc3nc2c1,2%,-51*,-11%,14%,-9%
O=c1[nH]c(=O)n(-c2ccc(F)cc2)c2c1C(C(F)(F)F)(C(F)(F)F)N=C(c1ccc(F)cc1)N2,4.6µM*,?,18µM*,3.3µM*,15µM*
CCCn1c(=O)c2ccccc2n2c(SCCOc3ccc(OC)cc3)nnc12,?,-4,1%,?,-5%
COc1ccc(C(=O)NC2CCc3ccccc32)cc1OC1CCN(C(C)=O)CC1 (stereo not drawn),-22%,14,2%,?,0%
COc1ccc(CNC(=O)C2CCN(S(=O)(=O)c3c(C)noc3/C=C/c3cccs3)CC2)cc1,-23%,nt,nt,-27%,nt
CC(C)=NOc1cc(NC(=O)CCl)cc([N+](=O)[O-])c1,3.7µM*,-100*,9.2µM*,4.1µM*,5.8µM*
COc1ccc(-c2noc(CCC(=O)Nc3cc(Cl)c(OC)cc3OC)n2)cc1,?,-4,?,18µM*,-26%
O=C(CSC1=NCCS1)Nc1cccc2ccccc12,?,-5,8%,16µM*,10%
Cc1cccc(NC(=O)c2ccc(N3CCCCC3)c([N+](=O)[O-])c2)n1,?,-3,-5%,13µM*,-10%
Cc1ccc(C)c(N2CCN(c3nc4ccccc4c(=O)n3-c3ccccc3)CC2)c1,10µM*,nt,nt,9.2µM*,nt
CC(C)CC(NC(=O)CCl)c1ccccc1 (stereo not drawn),-27%,-6,-1%,?,0%
COc1ccc(C2(CNC(=O)C(=O)Nc3ccc(C)cc3)CCOCC2)cc1,?,-20,-4%,?,6%
COc1cc(CNC2CCCC2)cc(OC)c1OC,5%,-4,8%,-3%,-4%
O=C1CCCC2=C1C(c1ccc(O)c(O)c1)Nc1ccc3ccccc3c12 (stereo not drawn),?,-12,?,10µM*,?
CN(CCO)S(=O)(=O)c1ccc2c(c1)C(=NNC(N)=O)c1cc(S(=O)(=O)N(C)CCO)ccc1-2,2%,0,6%,10%,0%
COc1ccc(-c2cc([C@H]3[C@@H]4C=CCC[C@@]4(C)C(=O)N3Cc3ccccc3)ccc2F)cc1OC,26µM*,-20,?,?,?
COc1ccc(C(=O)Nc2cccc(-c3nnc(-c4ccco4)o3)c2)cc1,18µM*,-29,?,16µM*,?
COCc1nnc(NC(=O)CCS(=O)(=O)c2ccccc2)s1,10µM*,-97*,?,16µM*,?
CCc1ccccc1Nc1nc(N)nc(CSCC(=O)Nc2ccc(C)c(C)c2)n1,0%,-9,0%,?,-10%
COc1ccc(C(O)c2nc(-c3ccc(Cl)cc3)cs2)cc1 (stereo not drawn),-61%,-25,?,?,-25%
